Holding throughout (assay): DAPPL (digital affinity profiling via proximity ligation, sequencing); 10 mM Tris-HCl pH 7.5, 50 mM NaCl, 1 mM DTT, 4% glycerol, room temperature, 30 min; GST-TFs on glutathione beads, 16-mer random dsDNA library, 0.1% formaldehyde crosslink after washing; high values mean tight binding
Common to all, as to details: protein: recombinant; tags: N-terminal GST; dsDNA, one strand shown

One assay has as its target T1, FLI1 (Homo sapiens, UniProt Q01543 1-452).
T1 sequence: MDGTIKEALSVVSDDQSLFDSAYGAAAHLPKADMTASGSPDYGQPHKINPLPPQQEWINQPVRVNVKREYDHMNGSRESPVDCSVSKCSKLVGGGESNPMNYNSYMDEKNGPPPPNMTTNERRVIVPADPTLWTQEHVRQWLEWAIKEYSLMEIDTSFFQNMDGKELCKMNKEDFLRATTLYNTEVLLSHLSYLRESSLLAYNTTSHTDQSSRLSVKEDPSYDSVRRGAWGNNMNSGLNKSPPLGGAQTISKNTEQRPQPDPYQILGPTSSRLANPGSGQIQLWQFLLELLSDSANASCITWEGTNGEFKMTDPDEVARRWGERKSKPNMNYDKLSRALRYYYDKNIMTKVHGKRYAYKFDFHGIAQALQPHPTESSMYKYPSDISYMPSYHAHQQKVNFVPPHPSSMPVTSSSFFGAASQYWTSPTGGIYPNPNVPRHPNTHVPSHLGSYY
In short, it runs like this:
(§1)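 Binding signal is each hexamer's read frequency for a factor divided by its frequency in the tag-only sample. The factors were GST-fused human transcription factors from yeast, captured on glutathione beads, DNA-barcoded and pooled with that sample. Pools were incubated with 200 nmole of a random double-stranded 16-mer DNA library in Tris/NaCl/DTT/glycerol buffer at room temperature for 30 min, then washed, crosslinked with 0.1% formaldehyde, proximity-ligated with BsaI/T4 ligase (1 h, 37 °C), PCR-amplified and sequenced on an Illumina NextSeq500.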

The target of the next assay is T2, ELK1 (Homo sapiens, UniProt P19419 1-428).
T2 sequence: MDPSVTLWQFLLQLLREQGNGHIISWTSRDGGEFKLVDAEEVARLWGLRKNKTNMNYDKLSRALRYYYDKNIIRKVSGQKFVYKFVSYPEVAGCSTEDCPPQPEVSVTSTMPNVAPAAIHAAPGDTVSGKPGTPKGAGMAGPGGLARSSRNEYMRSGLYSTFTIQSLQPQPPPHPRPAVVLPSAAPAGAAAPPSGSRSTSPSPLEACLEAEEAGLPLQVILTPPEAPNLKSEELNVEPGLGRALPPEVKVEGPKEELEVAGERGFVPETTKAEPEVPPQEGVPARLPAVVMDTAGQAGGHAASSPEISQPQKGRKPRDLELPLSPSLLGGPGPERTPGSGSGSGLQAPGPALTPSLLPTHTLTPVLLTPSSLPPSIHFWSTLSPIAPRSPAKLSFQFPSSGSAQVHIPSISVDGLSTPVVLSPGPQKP
In short, it runs like this:
as §1

In a further assay the target is T3, GABPA (Homo sapiens, UniProt Q06546 1-454).
T3 sequence: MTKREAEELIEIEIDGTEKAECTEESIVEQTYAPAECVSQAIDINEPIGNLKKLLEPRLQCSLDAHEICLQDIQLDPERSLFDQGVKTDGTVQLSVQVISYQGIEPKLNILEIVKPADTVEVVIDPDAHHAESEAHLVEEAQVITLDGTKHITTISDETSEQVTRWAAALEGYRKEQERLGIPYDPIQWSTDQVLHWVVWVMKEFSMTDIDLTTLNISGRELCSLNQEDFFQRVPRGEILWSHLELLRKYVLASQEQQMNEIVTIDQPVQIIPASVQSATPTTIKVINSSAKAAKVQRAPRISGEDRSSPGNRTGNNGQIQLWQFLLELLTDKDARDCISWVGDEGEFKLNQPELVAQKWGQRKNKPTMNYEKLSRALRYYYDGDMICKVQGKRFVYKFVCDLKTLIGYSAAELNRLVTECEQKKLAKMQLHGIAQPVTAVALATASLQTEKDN
The method in brief:
as §1

A further assay deals with T4, ERG (Homo sapiens, UniProt P11308 1-479).
T4 sequence: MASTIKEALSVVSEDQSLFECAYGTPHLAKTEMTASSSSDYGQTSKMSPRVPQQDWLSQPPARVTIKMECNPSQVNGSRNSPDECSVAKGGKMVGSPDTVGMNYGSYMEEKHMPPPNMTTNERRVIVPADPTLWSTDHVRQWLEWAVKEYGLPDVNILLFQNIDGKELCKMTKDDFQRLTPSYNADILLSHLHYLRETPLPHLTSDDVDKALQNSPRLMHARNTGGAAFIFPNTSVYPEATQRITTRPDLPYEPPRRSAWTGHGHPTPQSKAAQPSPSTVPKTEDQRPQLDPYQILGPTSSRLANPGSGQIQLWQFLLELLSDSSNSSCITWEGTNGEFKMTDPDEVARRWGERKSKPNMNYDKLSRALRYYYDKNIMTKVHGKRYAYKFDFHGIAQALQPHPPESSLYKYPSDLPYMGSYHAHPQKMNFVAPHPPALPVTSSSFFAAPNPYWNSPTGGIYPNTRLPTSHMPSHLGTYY
In short, it runs like this: as §1

Another assay has as its target ELF1 (Homo sapiens, UniProt P32519 1-619). The method in brief: as §1
The next assay deals with T5, EHF (Homo sapiens, UniProt Q9NZC4 1-300).
T5 sequence: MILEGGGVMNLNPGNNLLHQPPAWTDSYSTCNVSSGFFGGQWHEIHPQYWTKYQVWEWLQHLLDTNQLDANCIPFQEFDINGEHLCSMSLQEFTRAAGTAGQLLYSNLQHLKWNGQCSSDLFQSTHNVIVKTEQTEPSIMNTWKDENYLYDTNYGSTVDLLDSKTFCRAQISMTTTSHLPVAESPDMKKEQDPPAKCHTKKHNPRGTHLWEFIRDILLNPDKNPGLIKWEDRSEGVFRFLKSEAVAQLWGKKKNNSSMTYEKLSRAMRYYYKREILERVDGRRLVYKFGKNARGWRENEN
In short, it runs like this:
as §1

The target of another assay is SPI1 (Homo sapiens, UniProt P17947 1-270). The method in brief: as §1
The next assay deals with SPIB (Homo sapiens, UniProt Q01892 1-262). In short, it runs like this:
as §1

A further assay has as its target T6, ELK3 (Homo sapiens, UniProt P41970 1-407).
T6 sequence: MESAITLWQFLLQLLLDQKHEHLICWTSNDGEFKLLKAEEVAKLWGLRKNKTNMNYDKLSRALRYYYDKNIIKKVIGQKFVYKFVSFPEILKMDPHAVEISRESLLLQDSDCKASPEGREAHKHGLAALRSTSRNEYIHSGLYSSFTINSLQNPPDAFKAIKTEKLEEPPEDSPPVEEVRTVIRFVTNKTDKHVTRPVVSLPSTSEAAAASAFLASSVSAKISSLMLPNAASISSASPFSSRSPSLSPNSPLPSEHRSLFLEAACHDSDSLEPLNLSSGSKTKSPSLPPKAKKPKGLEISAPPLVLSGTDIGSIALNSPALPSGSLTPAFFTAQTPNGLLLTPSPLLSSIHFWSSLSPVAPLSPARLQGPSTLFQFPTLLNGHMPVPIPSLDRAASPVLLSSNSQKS
In short, it runs like this:
as §1

SPIB, sequence (Q01892 whole entry): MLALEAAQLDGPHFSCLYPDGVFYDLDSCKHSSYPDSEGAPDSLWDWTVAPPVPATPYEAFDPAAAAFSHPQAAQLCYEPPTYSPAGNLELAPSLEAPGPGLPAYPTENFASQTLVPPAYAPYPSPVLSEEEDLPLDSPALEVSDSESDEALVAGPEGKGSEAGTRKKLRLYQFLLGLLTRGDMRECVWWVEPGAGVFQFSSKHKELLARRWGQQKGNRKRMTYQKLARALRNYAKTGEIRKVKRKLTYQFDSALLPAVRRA
ELF1, sequence (P32519 whole entry): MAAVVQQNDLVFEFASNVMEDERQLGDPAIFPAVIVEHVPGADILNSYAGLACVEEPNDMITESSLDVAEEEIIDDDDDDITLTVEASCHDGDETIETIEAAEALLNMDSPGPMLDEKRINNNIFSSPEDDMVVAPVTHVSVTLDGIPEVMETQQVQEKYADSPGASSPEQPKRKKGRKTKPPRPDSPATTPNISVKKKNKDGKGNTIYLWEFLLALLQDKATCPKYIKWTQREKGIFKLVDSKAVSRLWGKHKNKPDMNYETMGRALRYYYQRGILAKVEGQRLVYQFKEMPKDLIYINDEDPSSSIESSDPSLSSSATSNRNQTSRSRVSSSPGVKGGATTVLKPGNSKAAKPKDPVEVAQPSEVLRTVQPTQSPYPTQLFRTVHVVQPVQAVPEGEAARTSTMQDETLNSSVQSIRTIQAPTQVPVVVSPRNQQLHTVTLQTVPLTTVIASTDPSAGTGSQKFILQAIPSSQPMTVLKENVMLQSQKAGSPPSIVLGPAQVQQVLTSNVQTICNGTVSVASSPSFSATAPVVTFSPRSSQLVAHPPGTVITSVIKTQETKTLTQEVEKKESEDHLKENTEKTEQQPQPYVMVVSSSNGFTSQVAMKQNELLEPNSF

Turning to TAAAAC, the binding signal with FLI1 was 1.17 fold enrichment (6-mer frequency, TF over GST control); in the assay with ELK1, 1.18 fold enrichment (6-mer frequency, TF over GST control); with GABPA it was 1.14 fold enrichment (6-mer frequency, TF over GST control); in the assay with ERG, 1.18 fold enrichment (6-mer frequency, TF over GST control); with ELF1 it was 1.24 fold enrichment (6-mer frequency, TF over GST control); with EHF, 1.11 fold enrichment (6-mer frequency, TF over GST control). Also, the binding signal is 1.2 fold enrichment (6-mer frequency, TF over GST control) with SPI1; 1.17 fold enrichment (6-mer frequency, TF over GST control) in the assay with SPIB; 1.19 fold enrichment (6-mer frequency, TF over GST control) with ELK3.

As for ACCTTT, the binding signal was 1.52 fold enrichment (6-mer frequency, TF over GST control) in the assay with FLI1; 1.33 fold enrichment (6-mer frequency, TF over GST control) with ELK1; 1.47 fold enrichment (6-mer frequency, TF over GST control) with GABPA; 1.38 fold enrichment (6-mer frequency, TF over GST control) with ERG; 1.47 fold enrichment (6-mer frequency, TF over GST control) in the assay with ELF1; 1.38 fold enrichment (6-mer frequency, TF over GST control) with EHF. The binding signal in the assay with SPI1 is 1.49 fold enrichment (6-mer frequency, TF over GST control); in the assay with SPIB, 1.45 fold enrichment (6-mer frequency, TF over GST control); in the assay with ELK3, 1.35 fold enrichment (6-mer frequency, TF over GST control).

Consider TTTTCA, for which the binding signal with FLI1 is 1.12 fold enrichment (6-mer frequency, TF over GST control); in the assay with ELK1 it was 1.19 fold enrichment (6-mer frequency, TF over GST control); with GABPA, 1.3 fold enrichment (6-mer frequency, TF over GST control); in the assay with ERG, 1.17 fold enrichment (6-mer frequency, TF over GST control); with ELF1, 1.18 fold enrichment (6-mer frequency, TF over GST control); with EHF it was 1.22 fold enrichment (6-mer frequency, TF over GST control). The binding signal with SPI1 was 1.29 fold enrichment (6-mer frequency, TF over GST control); with SPIB it was 1.27 fold enrichment (6-mer frequency, TF over GST control); in the assay with ELK3 it was 1.09 fold enrichment (6-mer frequency, TF over GST control).

In the case of CTACCG, the binding signal is 1.44 fold enrichment (6-mer frequency, TF over GST control) with FLI1; 1.71 fold enrichment (6-mer frequency, TF over GST control) in the assay with ELK1; 1.58 fold enrichment (6-mer frequency, TF over GST control) with GABPA; 1.5 fold enrichment (6-mer frequency, TF over GST control) with ERG; 1.64 fold enrichment (6-mer frequency, TF over GST control) in the assay with ELF1; 1.55 fold enrichment (6-mer frequency, TF over GST control) with EHF. In addition, the binding signal was 1.52 fold enrichment (6-mer frequency, TF over GST control) with SPI1; 1.73 fold enrichment (6-mer frequency, TF over GST control) in the assay with SPIB; 1.57 fold enrichment (6-mer frequency, TF over GST control) in the assay with ELK3.

As for AAACTA, the binding signal in the assay with FLI1 is 1.17 fold enrichment (6-mer frequency, TF over GST control); in the assay with ELK1, 1.23 fold enrichment (6-mer frequency, TF over GST control); with GABPA, 1.23 fold enrichment (6-mer frequency, TF over GST control); in the assay with ERG it was 1.23 fold enrichment (6-mer frequency, TF over GST control); with ELF1, 1.27 fold enrichment (6-mer frequency, TF over GST control); with EHF, 1.32 fold enrichment (6-mer frequency, TF over GST control). In addition, the binding signal with SPI1 was 1.22 fold enrichment (6-mer frequency, TF over GST control); in the assay with SPIB, 1.22 fold enrichment (6-mer frequency, TF over GST control); with ELK3, 1.34 fold enrichment (6-mer frequency, TF over GST control).

On to ACATCC, for which the binding signal with FLI1 was 2.58 fold enrichment (6-mer frequency, TF over GST control); with ELK1, 2.73 fold enrichment (6-mer frequency, TF over GST control); in the assay with GABPA it was 2.39 fold enrichment (6-mer frequency, TF over GST control); with ERG, 3.08 fold enrichment (6-mer frequency, TF over GST control); in the assay with ELF1, 2.35 fold enrichment (6-mer frequency, TF over GST control); in the assay with EHF, 2.7 fold enrichment (6-mer frequency, TF over GST control). In addition, the binding signal with SPI1 was 2.5 fold enrichment (6-mer frequency, TF over GST control); with SPIB it was 2.69 fold enrichment (6-mer frequency, TF over GST control); with ELK3, 2.98 fold enrichment (6-mer frequency, TF over GST control).

Regarding ATCTCG, the binding signal was 1.41 fold enrichment (6-mer frequency, TF over GST control) with FLI1; 1.27 fold enrichment (6-mer frequency, TF over GST control) with ELK1; 1.42 fold enrichment (6-mer frequency, TF over GST control) in the assay with GABPA; 1.23 fold enrichment (6-mer frequency, TF over GST control) with ERG; 1.39 fold enrichment (6-mer frequency, TF over GST control) with ELF1; 1.34 fold enrichment (6-mer frequency, TF over GST control) with EHF. In addition, the binding signal with SPI1 was 1.37 fold enrichment (6-mer frequency, TF over GST control); in the assay with SPIB it was 1.26 fold enrichment (6-mer frequency, TF over GST control); in the assay with ELK3 it was 1.26 fold enrichment (6-mer frequency, TF over GST control).

For the origin of these results see publication PMC7862700, “An all-to-all approach to the identification of sequence-specific readers for epigenetic DNA modifications on cytosine”.
